HepG2 tox: counter-screen for TGF-b inhibitors: cytotoxicity in HepG2 cells | 0.76% of 410,000 active | HepG2 CAGA-GFP viability, ATP luminescence, 18 h | Potency, µM (series often up to 46.1 µM), for the others: at the highest dose activity change, negative = cytotoxicity, actives largely listed as cytotoxic; also: potency is read from the fitted curve at half-maximal effect
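HepG2 CAGA-GFP cells (1000/well, DMEM with 1% FBS) received compound, then TGF-beta at 500 pg/mL final, and were incubated 18 hours at 37 degrees C. Viability was read by CellTiter-Glo luminescence. Media-only wells were set as complete cell-killing and DMSO as no toxicity.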
IL-1B inflam inh: inflammasome signaling inhibition, IL-1 beta readout; 4.7% of 360,000 active; AID 743279; THP-1 LPS/ATP IL-1B secretion, AlphaLISA, 16 h; hits give low values; activity change, % at 57.5 µM; in the data active = activity change below about -50%; inconclusive = mostly about -30% to -49%; also: % is scaled to controls: 0 for no effect and ±100 for the full control effect
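THP-1 cells pretreated 1 hr with compounds (up to 57.5 uM final), then stimulated with LPS (250 ng/mL final) plus ATP (1.25 mM final); secreted IL-1B measured by AlphaLISA after 16 hr, decreased signal indicating inhibition.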
TDP1 cell noCPT: qHTS for Inhibitors of human tyrosyl-DNA phosphodiesterase 1 (TDP1): qHTS in cells in absence of CPT | Potency, µM (series often up to 46.2 µM), for the others: at the highest dose activity change, negative = growth inhibition, most hits filed as inhibitors | DT40 Tdp1-/- hTDP1 cells, no CPT, ATP luminescence, 48 h | 15% of 420,000 active; also: potency is read from the fitted curve at half-maximal effect; % is scaled to controls: 0 for no effect and ±100 for the full control effect; nearly all actives have a fitted effect of over 55% in size
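Luminescent ATP content (CellTiter-Glo) served as the growth readout. Knockout chicken DT40 cells expressing human TDP1 were exposed to compounds without camptothecin for a minimum 48 hr at 37 °C.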
TGFb SMAD3 inh: TGF-b pathway inhibition. AID 588855. 1.2% of 410,000 active. HepG2 CAGA-GFP TGF-b/SMAD3 reporter, GFP fluorescence, 18 h; TGF-beta stimulated, 500 pg/mL final. Potency, µM (highest dose often 46.1 µM), for the others: top-dose activity, negative = inhibition, actives largely listed as inhibitors; also: potency is read from the fitted curve at half-maximal effect; % is scaled to controls: 0 for no effect and ±100 for the full control effect; nearly all actives have a fitted effect of over 65% in size
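First, reporter cells (HEPG2 CAGA-GFP) rested 2 h at 37 degrees C. Next, compounds were pinned in and TGF-beta added to 500 pg/mL final. After 18 h, GFP was imaged per cell and summed per well.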
TDP1 block: blocks human tyrosyl-DNA phosphodiesterase 1. Q9NUW8. recombinant TDP1, AlphaScreen DNA substrate cleavage. Potency, µM (top dose mostly 130 µM), for inactives: top-dose activity change, negative = inhibition, most hits filed as inhibitors. 0.28% of 350,000 active. AID 485290; also: potency is read from the fitted curve at half-maximal effect; % is scaled to controls: 0 for no effect and ±100 for the full control effect; nearly all actives have a fitted effect of over 40% in size
Target sequence (Q9NUW8 whole entry, looked up): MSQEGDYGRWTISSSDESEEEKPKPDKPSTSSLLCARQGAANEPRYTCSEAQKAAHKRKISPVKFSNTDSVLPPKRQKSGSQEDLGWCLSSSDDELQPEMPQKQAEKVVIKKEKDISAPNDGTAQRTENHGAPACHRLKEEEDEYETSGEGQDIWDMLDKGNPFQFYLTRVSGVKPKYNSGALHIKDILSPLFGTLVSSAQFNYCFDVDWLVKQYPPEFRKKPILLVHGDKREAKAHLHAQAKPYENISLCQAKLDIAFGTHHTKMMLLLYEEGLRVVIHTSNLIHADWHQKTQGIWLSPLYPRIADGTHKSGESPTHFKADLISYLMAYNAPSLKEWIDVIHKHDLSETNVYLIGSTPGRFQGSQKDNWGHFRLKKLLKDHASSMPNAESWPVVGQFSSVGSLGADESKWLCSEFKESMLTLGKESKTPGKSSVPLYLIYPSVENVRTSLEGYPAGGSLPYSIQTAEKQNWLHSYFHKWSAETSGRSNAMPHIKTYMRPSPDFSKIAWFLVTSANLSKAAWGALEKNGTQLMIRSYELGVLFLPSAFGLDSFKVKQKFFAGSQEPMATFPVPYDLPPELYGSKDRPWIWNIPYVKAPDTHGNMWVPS
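Compounds were preincubated with Tdp1 (1 nM final) for 15 min at room temperature before substrate (15 nM final) started a 5 min reaction; beads (10 ug/ml final) were then added for 10 min before AlphaScreen detection.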
TDP1 cell CPT: growth inhibition of DT40 Tdp1-/-;hTDP1 cells with camptothecin (screen for TDP1 inhibitors). 12% of 420,000 active. chicken DT40 Tdp1-/-;hTDP1 cells + 20 nM CPT, ATP luminescence, 48 h. Potency, µM (titrated, usually from 46.2 µM), without a hit: at the top dose activity change, negative = growth inhibition, hits mostly inhibitors. AID 686979; also: potency is read from the fitted curve at half-maximal effect; % is scaled to controls: 0 for no effect and ±100 for the full control effect; nearly all actives have a fitted effect of over 55% in size
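Chicken DT40 Tdp1-/- cells stably complemented with human TDP1 were seeded at 400 cells/well in medium containing 20 nM camptothecin, exposed to pin-transferred compounds, and grown at 37 °C for at least 48 hr. Viability was read as ATP luminescence.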
* hit, by the source's call; ? = inconclusive; · = not tested or not shown; [ ] = dose if it differs, or a comment. A selection: hits, their analogues and other compounds. The true share with any hit is near 19%. Unless noted, calls follow the shape of the dose curve; as a rule, active = well fitted curve in the direction sought with a large enough effect; inconclusive = small, poorly fitted or top-dose-only effect, or another doubt; inactive = no such curve, though single readings can be large; an effect the other way counts as inactive or inconclusive.

SMILES	HepG2 tox	IL-1B inflam inh	TDP1 cell noCPT	TGFb SMAD3 inh	TDP1 block	TDP1 cell CPT
Cc1nn(-c2nc3ccccc3[nH]2)c(N)c1-c1ccccc1	-15%	-20	16µM*	-19%	9%	?
C[N+]1(CC(=O)OCCCC2CCCCC2)CCCC1	-8%	26	21µM*	-5%	5%	-28%
O=C(NC1CCCCCC1)c1ccc(Cl)c(S(=O)(=O)N2CCOCC2)c1	1%	-9	29µM*	8%	·	?
Cc1ccc(-c2noc(-c3c(C)noc3C)n2)cc1	0.89µM*	28	-1%	2%	-4%	3%
Cc1sc2ncnc(NCCCN3CCCC3=O)c2c1C	-11%	-1	2%	12%	2%	-4%
O=C(NCc1ccco1)c1cccc(-c2nnc(-c3ccccc3)o2)c1	-5%	-28	?	-4%	5%	21µM*
O=C(c1cc(-c2cccs2)nc2ccccc12)N1CCN(c2ccccc2O)CC1	-11%	-67*	?	?	5%	?
O=c1c2sccc2n(Cc2cc(=O)n3ccccc3n2)c(=O)n1-c1cc(F)ccc1F	-18%	·	0%	4%	3%	-16%
CCCCCCn1c(CN2CCN(Cc3ccccc3)CC2)nc2c1c(=O)n(C)c(=O)n2C	-1%	-12	?	-1%	0%	?
COc1ccc(C(=O)N2CC3(CC(c4cccc(NC(=O)COc5ccc(Cl)cc5)c4)=NO3)C[C@@H]2C(N)=O)cc1 (some centres undefined)	-22%	-57*	?	?	7%	21µM*
COc1cccc(C2c3c(ncn(-c4ccccc4SC)c3=N)Oc3ccc4ccccc4c32)c1 (centres undefined)	·	·	·	·	5%	·
CS(=O)(=O)c1ccc2nc(NC(=O)c3ccc(NS(=O)(=O)c4cccc([N+](=O)[O-])c4)cc3)sc2c1	-27%	83	-14%	?	·	2%
CCOC(=O)c1cccc(NC(=O)C2CCN(S(=O)(=O)c3cn(C)cn3)CC2)c1	1%	·	-18%	0%	6%	0%
C/C(=C(/CCO)SSC[C@@H]1CCCO1)N(C=O)Cc1cnc(C)nc1N	·	·	·	·	11%[21 µM]	·
CCOCCC(=O)Nc1ccc2c(c1)c(=O)n(C)n2Cc1cccc(C(F)(F)F)c1	5%	23	-20%	6%	·	-18%
COc1cccc(C(=O)c2sc(Nc3ccc(C)cc3C)c(S(=O)(=O)c3ccccc3)c2N)c1	-29%	·	-30%	-20%	3%	-10%
CC1=Nc2ccc(C)c3nc(C)cc(c23)N1c1ccc(C)cc1	-21%	0	16µM*	22%	·	?
CC(C)(C)OC(=O)N1CCC[C@H]1c1nnc(SCc2ccc(Cl)cc2Cl)o1	-5%	?	15µM*	?	1%	?
COc1ccnc(CSC(N)=Nc2cccc(C(F)(F)F)c2)c1	-69%	-104*	16µM*	?	13%	12µM*
CCC(C)n1c(SCC(=O)Nc2ccccc2C(=O)OC)nc2ccsc2c1=O (centres undefined)	-12%	·	18µM*	0%	-5%	16µM*
O=C(O)CCC/C=C\C[C@@H]1C(/C=C/[C@@H](O)COc2cccc(C(F)(F)F)c2)[C@@H](O)C[C@@H]1O (some centres undefined)	·	·	-5%[4.12 µM]	·	5%	5%[4.12 µM]
COc1cc(/C=N/NC(=O)Nc2ccccc2)ccc1OC(C)=O	-8%	10	-23%	7%	-3%	-8%
Cc1cccc(-c2nc(S(=O)(=O)c3ccc(F)cc3)c(N3CCN(c4ccccc4)CC3)o2)c1	-2%	·	?	-8%	6%	?
Cc1ccc(C2=Nc3ccccc3NC(c3ccncc3)=N2)cc1	-19%	·	13µM*	-9%	5%	?
CCOCCN1CCN(c2c3c(nc4cc(-c5ccc(F)cc5)nn24)CCC3)CC1	-2%	-7	16µM*	8%	-1%	?
SMILES	HepG2 tox	IL-1B inflam inh	TDP1 cell noCPT	TGFb SMAD3 inh	TDP1 block	TDP1 cell CPT
Cc1cccc(Nc2ncnc3onc(-c4cccc(Cl)c4)c23)c1C	-10%	17	18µM*	-2%	·	21µM*
CC(C)C[C@@H](CN1CCCC1CN1C(=S)NC[C@@H]1Cc1ccccc1)N1C[C@H](Cc2ccccc2)N(CCc2ccccc2)C1=S (some centres undefined)	·	11	9.2µM*	·	·	?
CCCCCCCCOC(=O)c1c(CSC(=N)N)n(C)c2cc(Br)c(OC(C)=O)cc12	11µM*	-3	7.3µM*	?	6%	6.5µM*
CN(C)c1ccc(/C=C/c2ccnc3ccc(Br)cc23)cc1	-28%	·	5.6µM*	20%	·	5.6µM*
Cc1cc(C)cc(N(C(=O)c2csnn2)C(C(=O)NC2CCCC2)c2ccccn2)c1 (centres undefined)	-15%	0	-6%	8%	9%[0.0935 µM]	4%
COc1ccc(CCNC(=O)COC(=O)CSc2ccc(C(N)=O)cc2[N+](=O)[O-])cc1OC	8%	7	3%	18%	·	-3%
CCOc1ccc(N(CC(=O)NCc2ccc(C)cc2)S(=O)(=O)c2c(C)noc2C)cc1	1%	·	-24%	-31%	0%	-26%
C=CCn1c(O)c(N=NC(=S)Nc2ccccc2F)c2cc(S(=O)(=O)N3CCOCC3)ccc21	-31%	2	0.73µM*	?	10%	0.73µM*
O=C1C=CC[C@H](/C=C/C[C@@H](O)C[C@H](O)CCc2ccccc2)O1	-18%	-97*	?	0%	·	?
Cn1ncc(S(=O)(=O)Cc2ccccc2)c(Cl)c1=O	-25%	·	3.3µM*	8%	5%	1.5µM*
C/C=C/c1ccc(OCC(O)CN(C)Cc2ccc(SC)cc2)c(OC)c1 (centres undefined)	-117%	?	23µM*	?	·	?
COC1=C(C(=O)c2ccccc2)C(=O)C2(CC=C(C)C)C[C@H](C(=O)OCC(F)(F)F)C(C)(C)[C@@]1(CC=C(C)C)C2=O (tested in a mixture with another compound)	·	·	·	·	8%	·
